# Test results from PubChem BioAssay (NCI).
# The panel holds about 83,000 compounds, 20% with a hit somewhere; the sample as a whole holds those more often.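 Cell lines were cultured in 96-well plates, exposed to a single compound concentration, and assessed for percent growth 48 hours later.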 A number with no mark means an inactive call. The source made the active and inactive calls. Rule for the calls: active = growth percent below 10; inactive = the rest.
# Assays:
# Assay in all cases: NCI-60 one-dose screen, 48 h (100 = growth as untreated, 0 = no growth, -100 = all killed)
# Details in all cases: 10 µM unless noted
# SR leukemia = system: SR leukemia
# RPMI-8226 leukemia = system: RPMI-8226 leukemia
# OVCAR-8 ovarian = system: OVCAR-8 ovarian
# OVCAR-5 ovarian = system: OVCAR-5 ovarian
# OVCAR-4 ovarian = system: OVCAR-4 ovarian
# SK-OV-3 ovarian = system: SK-OV-3 ovarian
# IGROV1 ovarian = system: IGROV1 ovarian
# OVCAR-3 ovarian = system: OVCAR-3 ovarian
# HS 578T breast = system: HS 578T breast
# NCI/ADR-RES ovarian = system: NCI/ADR-RES ovarian
# T-47D breast = system: T-47D breast
# BT-549 breast = system: BT-549 breast
# MDA-MB-435 melanoma = system: MDA-MB-435 melanoma
# SW-620 colon = system: SW-620 colon
# MCF7 breast = system: MCF7 breast
# HCT-116 colon = system: HCT-116 colon
# HCC-2998 colon = system: HCC-2998 colon
# KM12 colon = system: KM12 colon
SMILES,growth (SR leukemia),growth (RPMI-8226 leukemia),growth (OVCAR-8 ovarian),growth (OVCAR-5 ovarian) [%],growth (OVCAR-4 ovarian) [%],growth (SK-OV-3 ovarian),growth (IGROV1 ovarian),growth (OVCAR-3 ovarian),growth (HS 578T breast),growth (NCI/ADR-RES ovarian),growth (T-47D breast),growth (BT-549 breast) [%],growth (MDA-MB-435 melanoma),growth (SW-620 colon),growth (MCF7 breast),growth (HCT-116 colon),growth (HCC-2998 colon),growth (KM12 colon)
CNCCCOc1c(Br)cc(CCNC(=O)/C(Cc2cc(Br)c(OC)c(Br)c2)=N/O)cc1Br,-57% (active),-30.7% (active),2.04% (active),36.2,14.3,37.2%,6.03% (active),-25.4% (active),-17.9% (active),9.44% (active),-27.5% (active),48,-59.6% (active),-47.1% (active),-40.3% (active),-91.6% (active),-49.5% (active),-1.14% (active)
C#C[C@@]1(O)[C@@H](CO)O[C@@H](n2cc(Br)c3c(Cl)ccnc32)[C@@H]1O,22.4%,0.227% (active),-42.5% (active),40.8,26.9,42.1%,61%,-9.54% (active),40.9%,0.838% (active),-17.8% (active),22.6,56.7%,14.5%,1.48% (active),23.1%,37%,65%
C=CC(=O)Nc1cccc(Nc2nc(Nc3ccc(OCCOC(F)F)cc3)ncc2F)c1,10.5%,42.1%,46%,45.6,40.6,-25% (active),14%,48.4%,23.4%,44.6%,32.8%,24.5,9.37% (active),19%,23.9%,36%,35.8%,37.4%
